Experimental data from paper PMC7819943, “Rice protein-binding microarrays: a tool to detect cis-acting elements near promoter regions in rice”.
Whole data set: some 68,000 sequences, median “fluorescence intensity (a.u.)” near 9,100, cut for the highest 2% near 16,000. The entries come from a sample that favours the highest values as a whole.

molecular target: OsWRKY34 (Oryza sativa, UniProt Q0JBA9 1-250); experiment: protein-binding microarray (RPBM); PBS, 2% BSA, 51.3 ng/ul salmon testes DNA, 50 uM zinc acetate, 200 nM TF, 25 C, 1 h; high values mean tight binding; conditions: protein: recombinant; tags: N-terminal polyhistidine and DsRed monomer fusion (pET32a); label: CyDye5-dUTP incorporated in the synthesized complementary strand; 3' TTTTT single-stranded linker to array surface; dsDNA, one strand shown
Sequence (Q0JBA9 entry or part of it): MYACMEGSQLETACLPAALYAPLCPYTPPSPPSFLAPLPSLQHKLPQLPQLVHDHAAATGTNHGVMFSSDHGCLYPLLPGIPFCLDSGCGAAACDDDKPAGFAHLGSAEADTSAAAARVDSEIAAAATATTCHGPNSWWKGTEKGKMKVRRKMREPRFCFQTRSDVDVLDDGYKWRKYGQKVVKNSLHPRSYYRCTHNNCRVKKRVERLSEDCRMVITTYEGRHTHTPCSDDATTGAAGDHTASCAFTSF
How it was run: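 The binding signal for each feature is its fluorescence intensity in arbitrary units. An Axon 4000B scanner was used to read a custom Agilent array that had been made double-stranded with Cy5-dUTP primer extension, blocked with 2% BSA, incubated at 25 °C for 1 h with 200 nM protein in PBS, 2% BSA, salmon testes DNA and 50 µM zinc acetate, and washed. The protein was an N-terminal polyhistidine–DsRed transcription factor fusion from E. coli BL21-CodonPlus, purified on Ni–NTA.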

Sequence	binding signal
GACGGGCGGCGGTGGGGCTGACGCGGGCGACGGAGGGGCTCGGAGTCACCTAGTGCAG	11500 fluorescence intensity (a.u.)
CCATCAGTTGACCATGTGTTGACCGTTAACTCTCAAGTAACGGAGTCACCTAGTGCAG	9190 fluorescence intensity (a.u.)
TGTCTCAACAACAAGCTCTGTGTGCTGCAGTGTCATTCCACGGAGTCACCTAGTGCAG	8160 fluorescence intensity (a.u.)
CGGTGGACTGGTGGTTTTTGCGGGGTTGCAGAATTTGGTGCGGAGTCACCTAGTGCAG	9390 fluorescence intensity (a.u.)
GTCGGCGTCGGCGTCGGCGTCGGCGGGCGGGAGGCGGGAGCGGAGTCACCTAGTGCAG	8650 fluorescence intensity (a.u.)
TGGGGTCATGTTTGTACTTTGGCAACTGGTCGACTTCATACGGAGTCACCTAGTGCAG	18400 fluorescence intensity (a.u.)
TGCACCTGGCCGCGTTGACCGTTCGAAATGTATATATTCCCGGAGTCACCTAGTGCAG	19600 fluorescence intensity (a.u.)
ACGCCGTTGACTTTTTAAGCAACATTTGACCATTCGTTTTCGGAGTCACCTAGTGCAG	30000 fluorescence intensity (a.u.)
AGGCTACACTATTAAACTTGCTCTTCTCAAGCTACTTCAACGGAGTCACCTAGTGCAG	8190 fluorescence intensity (a.u.)
CCCATCATGTGACTTCCATCCTTGTTCCTAGCTGCATGCACGGAGTCACCTAGTGCAG	9270 fluorescence intensity (a.u.)
TAAATCCACGACCCTTCAGCTATCTATCTCAGCTCCAATCCGGAGTCACCTAGTGCAG	8170 fluorescence intensity (a.u.)
CGCTCCGCGATTCGTGTTGGTTCTTTTTTTTGTTTCTTGGCGGAGTCACCTAGTGCAG	8470 fluorescence intensity (a.u.)
CCTCGTTCTTCTTCTTCTCTCTCTGGTTTTACATTTTTACCGGAGTCACCTAGTGCAG	10300 fluorescence intensity (a.u.)
TTCCCCTTGCTCTTGCATTTGCTGCCGCTCTTCGCCTCTTCGGAGTCACCTAGTGCAG	9270 fluorescence intensity (a.u.)
CTTCTTCCATCCAACCCATTGCATGGTGTATTTTCCATATCGGAGTCACCTAGTGCAG	8320 fluorescence intensity (a.u.)
CGTCGCTTGGGGTGGTGTTGGTGGTTCTGAATTTTGATTGCGGAGTCACCTAGTGCAG	19200 fluorescence intensity (a.u.)
GCCGTCCGCCGTGAGCCGGTGCTGTCCACGACGTCGTCTTCGGAGTCACCTAGTGCAG	9640 fluorescence intensity (a.u.)
GGGTTTTTTTTTTTTTTGCTGCTTTGCTTAGCACTTTTTTCGGAGTCACCTAGTGCAG	8340 fluorescence intensity (a.u.)
TGTGTGCCTGTTGTCTCATTTGATCTGCCATTTCAGCGCACGGAGTCACCTAGTGCAG	10700 fluorescence intensity (a.u.)
TCAGGCTCTCACTCGCGCTGCATGCCACACTGCTTCTTCTCGGAGTCACCTAGTGCAG	16400 fluorescence intensity (a.u.)
CAGTAACAATCACTCATTCTCAGTATCTGCTACTCCTCTACGGAGTCACCTAGTGCAG	8710 fluorescence intensity (a.u.)
TCATTCTTTTTCTCAATGTACTTGGATTTTTTTCATGTTTCGGAGTCACCTAGTGCAG	12200 fluorescence intensity (a.u.)

Sequence	binding signal
CTGCAATCTAGCCATCTGTTATCTATCCATGCATCGATGTCGGAGTCACCTAGTGCAG	8120 fluorescence intensity (a.u.)
AGCCACGACCCAATCTTCGCTGCGGTTGACTTTAAATTAACGGAGTCACCTAGTGCAG	9760 fluorescence intensity (a.u.)
GCTCCGCCTGCCAGATCCATATGAGCCACCTGCGCCGCTACGGAGTCACCTAGTGCAG	8720 fluorescence intensity (a.u.)
GTTTTCTTTCTTTTTTTTTTCCACCTGTCGCACTGTACATCGGAGTCACCTAGTGCAG	11800 fluorescence intensity (a.u.)
TTGACTTTTTAACCAACGTTTGACTATTCGTCTTATTCAACGGAGTCACCTAGTGCAG	10100 fluorescence intensity (a.u.)
GACACATCTTAGTTTCATGAATTTGCACAAGAATTGCATGCGGAGTCACCTAGTGCAG	10800 fluorescence intensity (a.u.)
TCCCGTACGCCTCTACTACCTCTTTTACCTGCGTGCCTTCCGGAGTCACCTAGTGCAG	11100 fluorescence intensity (a.u.)
CTTTTCATCTTCTTGACGACTTGGTTGTTTGATTCATTTACGGAGTCACCTAGTGCAG	8830 fluorescence intensity (a.u.)
TTGGTGGCCTTTTCTCCCTTTTTTGCATGTGCTTTGCTCTCGGAGTCACCTAGTGCAG	14100 fluorescence intensity (a.u.)
TATTCCCAGCTGGTAACTCTATCCATTGACGGCTGTGTTTCGGAGTCACCTAGTGCAG	9650 fluorescence intensity (a.u.)
ACTTTGTCACTTGACTTATTCTCTGGCCGTGCGTATAAATCGGAGTCACCTAGTGCAG	8150 fluorescence intensity (a.u.)
GCGCGCGCCGGCCTCCGTCTTCCTCCGCGGGTGCGCCACCCGGAGTCACCTAGTGCAG	10400 fluorescence intensity (a.u.)
GGTTGAGGCTGTTTTCCGATCGTTCCGACCGTTTTCATCCCGGAGTCACCTAGTGCAG	8700 fluorescence intensity (a.u.)
CCATGTCCGGATTCTCTAGGATTGCCTCCAATTTCTTCGCCGGAGTCACCTAGTGCAG	8890 fluorescence intensity (a.u.)
AAGCGGGGATTTTATGTGGGCAGTGGGTTTTCTTCTTAAACGGAGTCACCTAGTGCAG	19300 fluorescence intensity (a.u.)
TTGTTGTAAAGCTTATGGGTCTACTTTCATATGGTTTTGGCGGAGTCACCTAGTGCAG	64100 fluorescence intensity (a.u.)
TGATTTTTTTTTTGTTTCACAGTGCACAGACCAATGTTTCCGGAGTCACCTAGTGCAG	8320 fluorescence intensity (a.u.)
ATTGGGCTGGAATGAGATTCACGGGAGGGTAACTGGCGGTCGGAGTCACCTAGTGCAG	12300 fluorescence intensity (a.u.)
TCCACGTTCACTTATCAGCCCCAACGTCTTAGCTTCCGATCGGAGTCACCTAGTGCAG	9260 fluorescence intensity (a.u.)
TGTTTTCTGTTCTTTGTTGACTTTAAGTCGCTAAATTTTGCGGAGTCACCTAGTGCAG	11500 fluorescence intensity (a.u.)
GGCGAGGGGAGAAGAGAAGAGGTGGGTGAGGTGGGGTTTCCGGAGTCACCTAGTGCAG	12800 fluorescence intensity (a.u.)
CTATGATTGGTCAAGTGCTGTTGCTATTTCTCTGCTGATACGGAGTCACCTAGTGCAG	10200 fluorescence intensity (a.u.)

Sequence	binding signal
TCCCCTTCGCCCTTCGTCGTCGTCGTCGTCGTCGTTCGTCCGGAGTCACCTAGTGCAG	8050 fluorescence intensity (a.u.)
ACCACTTGGCTTTCTTTCTTTTATCCGGTTAGTTCCGGCGCGGAGTCACCTAGTGCAG	8090 fluorescence intensity (a.u.)
CTAAATTGTATTTCTATATGGACTTTGCTTTTTCTTTTTCCGGAGTCACCTAGTGCAG	10900 fluorescence intensity (a.u.)
GCTTGGATTTTTTTTGTTGCTTTTGGTTGTTGTGATCCCTCGGAGTCACCTAGTGCAG	11800 fluorescence intensity (a.u.)
GGGTTGGTTTGGTTTGGTTGCTTCTTCTCTGCTTCAACGGCGGAGTCACCTAGTGCAG	40000 fluorescence intensity (a.u.)
TGCTTGTACAGTTTCCGGTTTCTTTGCCATTTCGTTTACACGGAGTCACCTAGTGCAG	20000 fluorescence intensity (a.u.)
TGAGAAGCACCGCTCTCTCCTGCACCCGTCTCACGTGCACCGGAGTCACCTAGTGCAG	8300 fluorescence intensity (a.u.)
CATGTCACTATACTATTATATCCTATTATATCCTATAATACGGAGTCACCTAGTGCAG	8100 fluorescence intensity (a.u.)
TTTGTGTAACCGATATGTGGGCCCCACATATTTTATTATTCGGAGTCACCTAGTGCAG	9030 fluorescence intensity (a.u.)
AAACAGACCCTTAATATGCTATATTTGTCTCCAATAAAACCGGAGTCACCTAGTGCAG	8480 fluorescence intensity (a.u.)
CCTCCGTTTTTAAATATTTGATGCCGTTGACTTTTTAAAACGGAGTCACCTAGTGCAG	19900 fluorescence intensity (a.u.)
ATATTTTTTCTGTGTTTTGCAATCTTCTATTTTACACTTTCGGAGTCACCTAGTGCAG	11200 fluorescence intensity (a.u.)
TTCAAATTGTTGCTGCTCTGTGCTAGCCTTTTCATATTGACGGAGTCACCTAGTGCAG	9110 fluorescence intensity (a.u.)
CGTGTCTTGTGTGTTTCCTGTCTCGCGAGCCTTCCACATACGGAGTCACCTAGTGCAG	15000 fluorescence intensity (a.u.)
TACTTGGTGCAGTGTTGAGCCTTGTTTTACAATAAATTTTCGGAGTCACCTAGTGCAG	8100 fluorescence intensity (a.u.)
CACCTCCCCGCCCACCATTCCCACTTTCGCCCACACACACCGGAGTCACCTAGTGCAG	9570 fluorescence intensity (a.u.)
GTTACCGAAGTTTTACTTTATACCATATGTACTCTATCTACGGAGTCACCTAGTGCAG	8060 fluorescence intensity (a.u.)
CCCACACGCGCTCCATGCATCTCCACCACGCTCCATGTGTCGGAGTCACCTAGTGCAG	11000 fluorescence intensity (a.u.)
AAGTTTTTGGGTAGTGCTTTTGCGCGCTTTCTCTTGGCTGCGGAGTCACCTAGTGCAG	8150 fluorescence intensity (a.u.)
CTTATCTCTCTCGTTTTCCACGCACACGTTTTTCAAACCGCGGAGTCACCTAGTGCAG	8940 fluorescence intensity (a.u.)
ATGGGTTGGTAGAGGGGAGGGAACGCGCGACGGTGGCGAGCGGAGTCACCTAGTGCAG	8740 fluorescence intensity (a.u.)
ACATGTGGGGCCTATTTATTTCTTTTTTTTTAAAAAAAAACGGAGTCACCTAGTGCAG	8480 fluorescence intensity (a.u.)

Sequence	binding signal
TTTACAATGGTATCTATGTGTTGTTTTTGTGTGTGTGTGTCGGAGTCACCTAGTGCAG	10100 fluorescence intensity (a.u.)
ACGCGGCCGCCGAGCTGGACTCCTCATCCCCAGCTTCGCTCGGAGTCACCTAGTGCAG	8600 fluorescence intensity (a.u.)
AGGAGAGGGGTTTACTCGGTTGAGGATTTTCTTGTTCTCACGGAGTCACCTAGTGCAG	8180 fluorescence intensity (a.u.)
AGATGACTCCGTTGACTTTTAAACACATGTTTGATAATTCCGGAGTCACCTAGTGCAG	16200 fluorescence intensity (a.u.)
GAAGCTGGGTTATACTTTCACCATTTTTTTACTCGATCGACGGAGTCACCTAGTGCAG	8460 fluorescence intensity (a.u.)
CCATCGCTGTCGCCAATTTATATTCTTTCTTAATCTCGACCGGAGTCACCTAGTGCAG	9220 fluorescence intensity (a.u.)
GTCCGCATCCAATTCCCGGGCCATTCGAAATCCCCAACACCGGAGTCACCTAGTGCAG	10200 fluorescence intensity (a.u.)
GCGGAGGAGGTGGTGGTGGTGGAGGAGGAGGAGGCCAAGGCGGAGTCACCTAGTGCAG	19300 fluorescence intensity (a.u.)
AAGGACCCGTTCTATCTGGTTTTGCGGTTGAAGGATAGAACGGAGTCACCTAGTGCAG	28000 fluorescence intensity (a.u.)
GAAGAGGAGAGAGGAAGAGAGGTGGAAAGGGGAGGGGAAGCGGAGTCACCTAGTGCAG	9460 fluorescence intensity (a.u.)
GCCTACTCCTACTTGTACATACTTGCTTTTTTTTTTTTTCCGGAGTCACCTAGTGCAG	17500 fluorescence intensity (a.u.)
GTCTTTTCTTCAAGGTTATCTTTTTTGTCCCTTTTTTATTCGGAGTCACCTAGTGCAG	15200 fluorescence intensity (a.u.)
ATACTAGGCTGTATCTCTCTCGCTCTCTTGTTGTTCCCTCCGGAGTCACCTAGTGCAG	18200 fluorescence intensity (a.u.)
TTCGGAGGCGGAGGCGGTGGTGGGCTTGGTGGAGGTGGCGCGGAGTCACCTAGTGCAG	9860 fluorescence intensity (a.u.)
TTGGCTCGAGGCGGGGCTGGTTGGTTGGTTGGTTTGGTGGCGGAGTCACCTAGTGCAG	14600 fluorescence intensity (a.u.)
AATTAACATCACCAATCAGCAATCACCAACCTTGTCATCTCGGAGTCACCTAGTGCAG	8970 fluorescence intensity (a.u.)
ACCACTCACCTCATGATTTTCGTTGTATTCGTTCCAGTCCCGGAGTCACCTAGTGCAG	20000 fluorescence intensity (a.u.)
ATTGTATTCCTACTTGGACTCTTATTTTCTTTTCTAATTTCGGAGTCACCTAGTGCAG	10300 fluorescence intensity (a.u.)
ACTGCTAATTCGTCTATTTTGTACCACTTTCTCTATTTTTCGGAGTCACCTAGTGCAG	16500 fluorescence intensity (a.u.)
TCAAAGGTTGGTTTGATTTGTTGCTATTTGTTGGTTTGATCGGAGTCACCTAGTGCAG	8630 fluorescence intensity (a.u.)
TTTGTACCCGTTTTCTACTTTTTTTGTTTCATATTATTAACGGAGTCACCTAGTGCAG	10900 fluorescence intensity (a.u.)
